Assay results reported in the supplement of paper PMC13380429.

Legend:
[1] = tested on: Vero E6 infected with SARS-CoV-2; test: morphology score (similarity to uninfected cells); higher = more like uninfected cells; settings: 24 h
[2] = tested on: Vero E6 infected with SARS-CoV-2; test: SARS-CoV-2 infection rate relative to infected DMSO; higher = more infection, active = 60 or less; settings: 24 h

COc1ccc(C2C(=O)c3ccccc3C2=O)cc1 [anisindione] (10 µM)
morphology score [1]: -0.177 | SARS-CoV-2 infection rate [2]: 114% (inactive)

Clc1ccc(CO/N=C(\Cn2ccnc2)c2ccc(Cl)cc2Cl)c(Cl)c1 [oxiconazole] (10 µM)
morphology score [1]: -0.0771 | SARS-CoV-2 infection rate [2]: 114% (inactive)

Cc1ccc(=O)n(-c2ccc(O)cc2)c1 (10 µM)
morphology score [1]: -0.0543 | SARS-CoV-2 infection rate [2]: 94.5% (inactive)

CNC(=O)c1ccccc1Sc1ccc2c(/C=C/c3ccccn3)n[nH]c2c1 [axitinib] (10 µM)
morphology score [1]: 0.563 | SARS-CoV-2 infection rate [2]: 80.5% (inactive)

O=C(OCCOCCO)c1ccccc1Nc1cccc(C(F)(F)F)c1 [etofenamate] (10 µM)
morphology score [1]: -0.0601 | SARS-CoV-2 infection rate [2]: 112% (inactive)

O=C(O)CCCCN(CCc1ccccc1OCc1ccc(CCc2ccccc2)cc1)Cc1ccc(C(=O)O)cc1 [cinaciguat] (10 µM)
morphology score [1]: -0.0659 | SARS-CoV-2 infection rate [2]: 102% (inactive)

Nc1cccc2c1C(=O)N(C1CCC(=O)NC1=O)C2=O (configuration not stated) [pomalidomide] (10 µM)
morphology score [1]: -0.074 | SARS-CoV-2 infection rate [2]: 108% (inactive)

C[C@]12CC[C@@H]3c4ccc(OS(=O)(=O)O)cc4CC[C@H]3[C@@H]1CCC2=O [estropipate] (10 µM)
morphology score [1]: 0.227 | SARS-CoV-2 infection rate [2]: 99% (inactive)

Oc1cc2c(cc1O)[C@H](Cc1cccc3ccccc13)NCC2 (10 µM)
morphology score [1]: -0.102 | SARS-CoV-2 infection rate [2]: 119% (inactive)

O=C(O)Cc1sc(-c2ccccc2)nc1-c1ccc(Cl)cc1 [fentiazac] (10 µM)
morphology score [1]: 0.0803 | SARS-CoV-2 infection rate [2]: 100% (inactive)

O=C(C1CC1)N1CC[C@@H](Cc2n[nH]c(=O)n2-c2ccc(-c3ccc4occc4c3)cc2)C1 (10 µM)
morphology score [1]: 0.269 | SARS-CoV-2 infection rate [2]: 90.5% (inactive)

CC(=O)OCC(=O)[C@@]1(O)CC[C@H]2[C@@H]3CCC4=CC(=O)C=C[C@]4(C)[C@H]3[C@@H](O)C[C@@]21C [prednisolone-acetate] (10 µM)
morphology score [1]: -0.148 | SARS-CoV-2 infection rate [2]: 108% (inactive)

CO[C@H]1C[C@H](O[C@H]2[C@H](C)O[C@@H](O[C@@H]3/C(C)=C/C[C@@H]4C[C@@H](C[C@]5(C=C[C@H](C)[C@@H](C6CCCCC6)O5)O4)OC(=O)[C@@H]4C=C(C)[C@@H](O)[C@H]5OC/C(=C\C=C\[C@@H]3C)[C@]54O)C[C@@H]2OC)O[C@@H](C)[C@@H]1O [doramectin] (0.833333 µM)
morphology score [1]: 0.0705 | SARS-CoV-2 infection rate [2]: 104% (inactive)

CCCCCC(O)CCCC(=O)O (configuration not stated) (10 µM)
morphology score [1]: 0.00301 | SARS-CoV-2 infection rate [2]: 103% (inactive)

OC1=c2ccccc2=C(NC2CCCCC2)/C1=C\c1ccccc1 (0.833333 µM)
morphology score [1]: 0.213 | SARS-CoV-2 infection rate [2]: 85.5% (inactive)

O=C1CC2(CCCC2)CC(=O)N1CCNC[C@H]1COc2ccccc2O1 (10 µM)
morphology score [1]: -0.0647 | SARS-CoV-2 infection rate [2]: 113% (inactive)

CC(C)[C@@H](C)/C=C/[C@@H](C)[C@H]1CC[C@H]2C3=CC=C4C[C@@H](O)CC[C@]4(C)[C@H]3CC[C@]12C [ergosterol] (10 µM)
morphology score [1]: 0.0665 | SARS-CoV-2 infection rate [2]: 104% (inactive)

CCOC(=O)N[C@@H]1CC[C@@H]2[C@@H](C1)C[C@H]1C(=O)O[C@H](C)[C@H]1[C@H]2/C=C/c1ccc(-c2cccc(F)c2)cn1 [vorapaxar] (10 µM)
morphology score [1]: 0.209 | SARS-CoV-2 infection rate [2]: 106% (inactive)

C[C@]12CC[C@H](O)CC1=CC[C@@H]1[C@@H]2CC[C@]2(C)C(n3cnc4ccccc43)=CC[C@@H]12 [galeterone] (0.833333 µM)
morphology score [1]: -0.052 | SARS-CoV-2 infection rate [2]: 113% (inactive)

CCOC(=O)NNc1ccc(N(CC)CC(C)O)nn1 (configuration not stated) [cadralazine] (10 µM)
morphology score [1]: 0.0865 | SARS-CoV-2 infection rate [2]: 108% (inactive)

CCCCCCCCN=c1ccn(CCCCCCCCCCn2ccc(=NCCCCCCCC)cc2)cc1 [octenidine] (0.833333 µM)
morphology score [1]: -0.0145 | SARS-CoV-2 infection rate [2]: 108% (inactive)

CCC(CC)(NC(=O)C(C)C)C(=O)N[C@@H](CCCNC(=N)N)C(=O)NC1(C(=O)NC(c2ccc(F)cc2)c2ccc(F)cc2)CCCC1 (10 µM)
morphology score [1]: -0.044 | SARS-CoV-2 infection rate [2]: 116% (inactive)

O=C(Nc1nc2cccc(-c3ccc(CN4CCS(=O)(=O)CC4)cc3)n2n1)C1CC1 [filgotinib] (10 µM)
morphology score [1]: 0.154 | SARS-CoV-2 infection rate [2]: 97% (inactive)

COc1cc(C[C@@H]2NCCc3cc(O)c(O)cc32)cc(OC)c1OC [trimethoquinol] (10 µM)
morphology score [1]: 0.0323 | SARS-CoV-2 infection rate [2]: 99.5% (inactive)

Cc1ccc(S(=O)(=O)/C=C/C#N)cc1 (0.833333 µM)
morphology score [1]: 0.173 | SARS-CoV-2 infection rate [2]: 112% (inactive)

O=NN(CCCl)C(=O)NC1CCCCC1 [lomustine] (10 µM)
morphology score [1]: -0.0183 | SARS-CoV-2 infection rate [2]: 108% (inactive)
